This is a sample that favours compounds with a hit; in the whole collection about 2.4% have one here.
AmpC inh no det = AmpC beta-lactamase inhibition, detergent-free assay | 71,000 compounds, 1.8% hits | Potency, µM (highest dose often 28.7 µM) | P00811 | AmpC nitrocefin hydrolysis, absorbance 480 nm, no detergent
Target sequence (P00811 whole entry, looked up): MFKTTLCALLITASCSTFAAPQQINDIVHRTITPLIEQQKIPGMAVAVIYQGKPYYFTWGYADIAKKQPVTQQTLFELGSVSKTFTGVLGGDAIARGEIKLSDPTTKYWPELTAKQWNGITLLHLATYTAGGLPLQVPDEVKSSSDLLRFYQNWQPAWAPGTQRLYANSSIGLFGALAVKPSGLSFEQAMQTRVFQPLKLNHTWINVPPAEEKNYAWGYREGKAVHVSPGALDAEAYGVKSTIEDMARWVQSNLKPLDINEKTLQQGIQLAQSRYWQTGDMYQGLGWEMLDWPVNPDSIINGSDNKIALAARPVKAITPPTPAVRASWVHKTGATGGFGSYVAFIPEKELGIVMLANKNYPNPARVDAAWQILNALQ
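AmpC, 20 mM phosphate pH 7.0; 15 min cpd preinc, RT; start with nitrocefin (800 uM stock); A480 kinetic read, 20 s intervals, 4 min. No-enzyme wells = negative control.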
AmpC det inh = blocks E. coli AmpC beta-lactamase in presence of detergent. Potency, µM (titrated, usually from 28.7 µM). purified AmpC, nitrocefin hydrolysis with detergent. 71,000 compounds, 0.09% hits. AID 584. P00811; active means well fitted curve in the direction sought with a large enough effect; inconclusive means small, poorly fitted or top-dose-only effect
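E. coli AmpC (5.3 nM) in 20 mM phosphate pH 7.0 with 0.01% Triton X-100, preincubated 15 min RT with compound; nitrocefin (2 uL of 800 uM stock) hydrolysis followed by 480 nm absorbance every 20 s over 4 min.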
Anthrax LT inh = anthrax lethal toxin internalization inhibition; Cells, anthrax lethal toxin internalization, FRET ratio (460/530); Potency, µM (top dose mostly 40 µM), hits mostly inhibitors; 70,000 compounds, 0.67% hits; AID 912; further: nearly all actives have a fitted effect of over 50% in size
Prx2 Sm inh = blocks S. mansoni peroxiredoxin 2 enzymatic activity. S. mansoni Prx2 activity coupled to TGR/GSH (TGR is thioredoxin glutathione reductase), NADPH fluorescence loss, qHTS. Potency, µM. 65,000 compounds, 0.07% hits
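Activity is read as the drop in NADPH fluorescence (365/450 nm), recorded every 30 sec for 8 min after H2O2 addition. Prx2 is coupled to TGR-driven NADPH oxidation through glutathione, in phosphate buffer pH 7.4.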
Large screens that a line does not name were inactive; ! = a repeat was not active; [ ] = remark or other dose. Unless noted, the call rests on the fitted dose curve.

CC(=O)Nc1ccc(S(=O)(=O)Nc2cccc(-c3nc4cc(C)ccc4o3)c2)cc1	Anthrax LT inh 13µM
CCOC(=O)C1CCCN(c2c(Nc3cccc(C)c3)c(=O)c2=O)C1 (configuration not stated)	AmpC inh no det 4µM[single pt active] (no result: Prx2 Sm inh)
N#CC1=C(N)Oc2cc(O)ccc2C1c1cccs1 (configuration not stated)	none (no result: Prx2 Sm inh)
O=C(c1cnccn1)N1CCC2(CCCN(c3cccc(-c4ccccc4)c3)C2)CC1	Anthrax LT inh inconclusive
CCN1CCN(Cc2ccc(NC(=O)Nc3ccccc3OC)cc2)CC1	AmpC inh no det 4µM[single pt active], Anthrax LT inh inconclusive
COCc1cc(C)nc(N2CCOCC2)c1C#N	AmpC inh no det 3.98µM[single pt active] (no result: Prx2 Sm inh)
COc1cc(C)c(S(=O)(=O)NCc2ccc3c(c2)OCO3)cc1C	AmpC inh no det 3.2µM[single pt active], Anthrax LT inh inconclusive
O=C(NCc1cccnc1)C1c2ccccc2C(=O)N1C1CCCC1 (configuration not stated)	AmpC inh no det 4µM[single pt active]
COc1ccccc1CNc1cc(-c2ccccc2C)ncn1	none
O=C(NCc1cccnc1)c1ccccc1Br	none
CC(NC(=O)c1noc2c1CCCCC2)c1ccccc1 (configuration not stated)	AmpC inh no det 4µM[single pt active]
CCOC(=O)C1CCCN(CCC(=O)Nc2cccc(F)c2)C1 (configuration not stated)	none
Cc1cc(NC(=O)CSc2nc(-c3ccc(F)cc3)cs2)no1	none
O=C(NCc1ccc2c(c1)OCO2)c1ccc(CS(=O)(=O)c2ccc(Br)cc2)o1	AmpC inh no det 4µM[single pt active], Anthrax LT inh inconclusive
O=C(NCCC1=CCCCC1)c1ccc2c(=O)n3c(nc2c1)CCCCC3	Anthrax LT inh 12.6µM
Cc1cc(=O)[nH]c(SCc2cc(=O)n3nc(C)sc3n2)n1	AmpC inh no det 3.98µM[single pt active]
CC1(C(=O)NC2CCCCCC2)CCC(=O)N1Cc1ccc2c(c1)OCO2 (configuration not stated)	none
OC[C@@H]1O[C@@H](n2cnc3c(NC4CCCCC4)ncnc32)[C@@H](O)[C@H]1O	Anthrax LT inh inconclusive
O=C(NCc1ccco1)c1cc2c(s1)CSC2	none (no result: Prx2 Sm inh)
Cc1cccc(CNc2ccnc(-c3ccccc3CN(C)C)n2)c1	none
O=C(Nc1ccc(S(=O)(=O)NCc2ccccc2)cc1)Nc1ccc2c(c1)OCO2	AmpC inh no det 10µM, Anthrax LT inh inconclusive
N[C@@H]1CCN(O)C1=O	Anthrax LT inh inconclusive
COc1cccc(-c2nc(CS(=O)CC(=O)NCc3ccccc3)c(C)o2)c1 (configuration not stated)	AmpC inh no det 4µM[single pt active]
c1ccc(-c2cccc(N3CC4(CCNCC4)C3)c2)cc1	none
CC(=O)OCC1C2CC[C@H]3C(OCc4ccc(F)cc4C(F)(F)F)OC[C@]4(C)[C@H]3C2=C(CN4C(=O)OC(C)(C)C)[C@H](C)C1COC(C)=O (some centres not stated)	Anthrax LT inh inconclusive
O=C(NC1CCN(Cc2ccccc2)CC1)C1COc2ccccc2O1 (configuration not stated)	none
O=C(Nc1ccc(F)cc1F)N1CCN(C/C=C/c2ccccc2)CC1	AmpC inh no det 3.98µM[single pt active]
COc1ccc(NC(=O)CCCN2C(=O)C3C4C=CC(C4)C3C2=O)c(OC)c1 (configuration not stated)	none
C=CCn1c(SCCCC)nc(O)cc1=O	AmpC inh no det 4µM[single pt active]
COC(=O)c1ccc2c(c1)N(Cc1cc(C)ccc1C)C(=O)c1ccccc1S2=O (configuration not stated)	AmpC inh no det 4µM[single pt active]
N#CCCn1c(=O)c(-c2cc(F)cc(F)c2)nc2cnc(Oc3cccc(Cl)c3)nc21	Anthrax LT inh inconclusive
Cc1ccc(/C(C#N)=C/c2cccc([N+](=O)[O-])c2)cc1	Anthrax LT inh inconclusive
COc1ccc(C2C(C(C)=O)=C(O)C(=O)N2CCO)c(OC)c1 (configuration not stated)	none
COc1ccc(-c2noc(-c3ccc(Br)o3)n2)cc1OC	Anthrax LT inh inconclusive
CN1CCN(c2ncnc3ccc(-c4ccccc4C(F)(F)F)cc23)CC1	Anthrax LT inh 12.6µM
Cc1ccc2c(c1)-c1c(cnn1CC(=O)Nc1ccccc1N1CCN(C)CC1)CO2	Anthrax LT inh 5.01µM
CCN(CC)CCCC(C)n1c(-c2ccccc2)nc2c(NCCO)nc(C)nc21 (configuration not stated)	none (no result: Prx2 Sm inh)
CC(=O)N[C@@H](C(=O)O)C(C)(C)SN=O	Anthrax LT inh inconclusive
COc1cccc(-c2ccc3ncnc(N(C)C)c3c2)c1	AmpC inh no det 6.31µM, AmpC det inh 10µM, Anthrax LT inh inconclusive
CN1CCN(c2ncnc3ccc(-c4ccccc4C#N)cc23)CC1	Anthrax LT inh inconclusive
CCCCCCCC/C=C\CCCCCCCC(=O)NCCc1ccc(O)c(O)c1	AmpC inh no det 10µM, Anthrax LT inh inconclusive
COc1ccccc1Oc1ccc2c(c1)C(=O)N(c1ccc(O)cc1)C2=O	AmpC inh no det 12.6µM[single pt active]
COc1ccc(CCN(C)CCCOc2ccc(S(=O)(=O)c3[nH]c4ccccc4c3C(C)C)cc2)cc1OC	Anthrax LT inh inconclusive
CN(C)c1ccc2c(c1)OC(N)=C(C#N)C2c1cccc(F)c1 (configuration not stated)	Anthrax LT inh 6.31µM (no result: Prx2 Sm inh)
OCl	none (no result: Prx2 Sm inh)
O=C(O)Cn1c(=O)oc2cc(S(=O)(=O)NC3CCCCC3)ccc21	AmpC inh no det 2.5µM[single pt active]
C/C(=C\[C@@H](NP(=O)(c1ccccc1)c1ccccc1)c1ccccc1)CO[Si](c1ccccc1)(c1ccccc1)C(C)(C)C	none (no result: Prx2 Sm inh)
Cn1c(=O)oc2cc(S(=O)(=O)N3CCC(C(=O)N4CCN(c5ccccc5)CC4)CC3)ccc21	none
COc1ccc2nc(NC(=O)C3CCN(S(=O)(=O)c4cccc5nsnc45)CC3)sc2c1	Anthrax LT inh 13µM
Cc1ccc(-n2cnc3c(sc4nccc(N(C)C)c43)c2=O)cc1	Anthrax LT inh 6.31µM (no result: Prx2 Sm inh)
COc1cccc(-c2cncnc2-n2ccnc2)c1	none
CO[C@]1(NC(=O)[C@H](C(=O)O)c2ccc(O)cc2)C(=O)N2C(C(=O)O)=C(CSc3nnnn3C)CO[C@H]21	Anthrax LT inh inconclusive
CCCNC(=O)CS(=O)Cc1nc(-c2cccc(OC)c2)oc1C (configuration not stated)	AmpC inh no det 4µM[single pt active]
CC1=NCCc2c1[nH]c1cc(O)ccc21	AmpC inh no det 13µM!, Anthrax LT inh inconclusive
COc1ccccc1CCn1c(=O)c(-c2cccc(Cl)c2)nc2cncnc21	Anthrax LT inh inconclusive
CCCc1ccc(OCc2ccc(C(=O)N3CCN(c4ccccn4)CC3)o2)c(OC)c1	Anthrax LT inh 12.6µM
CS(=O)(=O)N1CCC(C(=O)N2CCC(Cc3ccccc3)CC2)CC1	AmpC inh no det 13µM, AmpC det inh inconclusive
Clc1ccc2c(NC3CCC(N4CCCCC4)CC3)ccnc2c1 (configuration not stated)	Anthrax LT inh 2.51µM
C=C(C)COc1ccc(-c2[nH]ncc2Oc2cccc(OC)c2)c(O)c1	AmpC inh no det 10µM, Anthrax LT inh inconclusive, Prx2 Sm inh inconclusive
Oc1ccccc1C(Sc1nc2ccccc2s1)Sc1nc2ccccc2s1	none
CCN1CCN(Cc2ccc(NC(=O)Nc3ccccc3Cl)cc2)CC1	AmpC inh no det 4µM[single pt active]
COc1ccc(C)cc1NC(=O)c1nnn(CCc2ccccc2)c1N	AmpC inh no det 3.98µM[single pt active]
COc1ccccc1S(=O)(=O)Cc1ccc(C(=O)NCc2cccs2)o1	none (no result: Anthrax LT inh)
Cc1cc(C(=O)CSc2nnc(-c3ccco3)o2)c(C)n1Cc1ccco1	none
Cc1noc(C)c1-c1ccc2ncnc(Nc3ccc(F)cc3)c2c1	Anthrax LT inh inconclusive
COc1ccc(-c2noc(-c3cc(C)cc(C)c3)n2)cc1OC	AmpC inh no det 1.26µM[single pt active]
COc1ccc(OC)c(CN2C(=O)c3ccccc3C2C(=O)NCc2cccnc2)c1 (configuration not stated)	AmpC inh no det 4µM[single pt active]
